A selection: hits, their analogues and other compounds. The true share with any hit is near 2.3%.
M1 PAM parental: nonselective calcium activators in parental CHO-K1 cells, primary screen, counter-screen for M1 PAM project, cell-based, Fluo-8 calcium fluorescence, full deck, 1536-well; ATP EC20; 0% at ATP EC20, 100% at ATP max; activation, % at 3 µM; 360,000 tested, 0.02% active; AID 602247, 2012;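 active = activation above the run cutoff, the mean activation of all test compounds plus 3 SD, cut at about 40% in these data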;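 note: peak over basal fluorescence ratio in a 140 s read after ATP addition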
CHRM1 antagonist: human M1 muscarinic receptor antagonists, primary screen, CHO-K1 cells, Fluo-8 calcium fluorescence, 1536-well; AID 588852, 2011; CHO-K1 hM1, ACh EC80 antagonist; Muscarinic acetylcholine receptor M1 (Homo sapiens), P11229; inhibition, % at 3 µM; 360,000 tested, 1.3% active;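 active = percent inhibition above its own plate's cutoff, namely the mean of that plate's compound wells plus 3 SD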;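 note: peak over basal fluorescence ratio during 140 s after agonist addition; 0% = ACh EC80 plus DMSO and 100% = DMSO alone without agonist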
Target sequence (P11229 whole entry, looked up): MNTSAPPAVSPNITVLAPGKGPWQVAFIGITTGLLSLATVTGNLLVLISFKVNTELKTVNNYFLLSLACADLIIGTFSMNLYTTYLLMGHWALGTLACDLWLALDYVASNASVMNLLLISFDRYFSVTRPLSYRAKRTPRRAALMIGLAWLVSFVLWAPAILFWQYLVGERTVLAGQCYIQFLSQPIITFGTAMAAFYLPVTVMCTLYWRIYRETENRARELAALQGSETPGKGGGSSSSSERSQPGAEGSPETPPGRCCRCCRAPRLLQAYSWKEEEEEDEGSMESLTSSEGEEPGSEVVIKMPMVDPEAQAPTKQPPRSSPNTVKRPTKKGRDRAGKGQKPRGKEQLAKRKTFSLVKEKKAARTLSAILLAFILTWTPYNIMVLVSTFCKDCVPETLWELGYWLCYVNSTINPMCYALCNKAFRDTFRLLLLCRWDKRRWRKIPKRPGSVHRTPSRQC
M1 ag: human M1 muscarinic receptor agonists, primary screen, Fluo-8 calcium fluorescence, CHO-K1 cells, HTS. CHO-K1 hM1, agonist mode; 0% DMSO, 100% acetylcholine EC100. Muscarinic acetylcholine receptor M1 (Homo sapiens), P11229. activation, % at 3 µM. AID 588814, 2011. 360,000 tested, 0.33% active;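 active = activation above the run's mean compound activation plus 3 SD, cut at about 16% in these data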;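 note: peak over basal fluorescence ratio within a 140 s kinetic read after compound addition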
CHO-K1 Ca antag: M1 antagonist counterscreen hit in parental CHO-K1 cells. ATP-induced calcium, Fluo-8 fluorescence. inhibition, % at 3 µM. 360,000 tested, 0.6% active. AID 602250;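 active = inhibition above a per-plate cutoff, the plate's mean sample inhibition plus 3 SD, cut at about 24% in these data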;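 note: 0% = DMSO plus EC80 ATP and 100% = DMSO alone without ATP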
M1 PAM: human M1 muscarinic receptor positive allosteric modulators, primary screen, CHO-K1 cells, Fluo-8 calcium fluorescence, 1536-well; 360,000 tested, 0.088% active; activation, % at 3 µM; CHO-K1 hM1, ACh EC20; 0% = ACh EC20, 100% = maximal ACh; AID 588819, 2011; in the data active = activation above about 19%, passing the limit was not always enough
M1 ag parental: counter-screen for M1 agonists: effect in parental CHO-K1 cells. Fluo-8 calcium fluorescence; scaled to maximal ATP response, vehicle zero. activation, % at 3 µM. 360,000 tested, 0.48% active. AID 602248, 2012; in the data active = activation above about 15%;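 note: untransfected CHO-K1 host cells lacking M1 receptor as counterscreen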
* hit, by the source's call; · = no result shown.

SMILES	M1 PAM parental	CHRM1 antagonist	M1 ag	CHO-K1 Ca antag	M1 PAM	M1 ag parental
Cc1ccc2c(c1)C1CN(C)CCC1N2C(=O)c1cccs1 (configuration not stated)	17.0	-12.5	-6.7	-2.3	4.9	0.5
COc1ccccc1CN1CCN(C(=O)COc2ccc3ccccc3c2)CC1	-11.5	-8.5	-1.5	-5.0	6.3	5.0
O=c1[nH]c(=O)n(CCC2=CCCCC2)c(O)c1/C=N/N1CCOCC1	-23.9	-3.8	-1.7	24.7*	-0.2	0.1
CN1CCN(CCC(C#N)(c2ccccc2)c2ccccc2)CC1	9.7	98.7*	-6.1	2.8	-22.1	0.8
CCCNC(=O)N1CCC2(CC1)OCCO2	6.8	-1.7	-4.7	0.7	4.0	-0.1
CCOC(C(=O)OCC(O)CN(CC)CC)(c1ccccc1)c1ccccc1 (configuration not stated)	16.8	-2.0	-6.2	-11.2	2.2	0.7
C=CC1CN2CCC1CC2c1[nH]c2ccccc2c1CCO (configuration not stated)	11.8	5.1	-9.9	-3.1	-4.8	3.1
O=C(O)C(O)(c1ccccc1)C1CCCC1 (configuration not stated)	9.1	-1.0	-1.1	-1.1	4.0	0.2
Cc1cccc(NP(=O)(Oc2ccccc2)Oc2ccccc2)c1C	16.0	29.8*	-2.8	-4.4	-16.9	16.8*
CCn1ccnc1CN1CCCC(C(=O)c2cc(C)c(OC)c(C)c2)C1 (configuration not stated)	-4.3	37.6*	-6.3	-2.0	-20.0	1.9
CCOc1cc2c(cc1OCC)-n1cccc1C(c1ccc(C(C)C)cc1)NC2 (configuration not stated)	15.5	-17.5	-1.0	-4.4	9.0	3.9
Cc1ccc2c(c1)C1C[N+](C)(CC(=O)c3ccc(Cl)cc3Cl)CCC1N2C(=O)c1ccc(F)cc1 (configuration not stated)	-14.7	34.0*	-5.6	-13.3	-18.5	3.0
C1CCC2CCCCC2C1 (configuration not stated)	-8.4	-6.4	-0.9	-6.2	2.7	0.3
CCOC(=O)[C@]12Cc3ccc4ccccc4c3[C@H]1N(Cc1ccccc1)C(=O)c1ccccc12	5.2	·	·	-18.1	·	0.5
CC/C(=N\Nc1ccccc1)c1c(O)n(-c2ccc(OC)cc2)c(=O)[nH]c1=O	-6.6	27.4	-1.7	-1.1	-11.0	5.6
CCOC(=O)C1(CCc2ccccc2)CCN(C2CCSCC2)CC1	-1.0	52.2*	-5.4	1.1	-21.8	0.0
Oc1cc(Cl)c(Cl)c(Cl)c1Cl	14.8	-2.3	1.5	-22.2	3.7	9.9
CN1CCN(CC#CCOc2ccc(Cl)cc2)CC1	-3.0	5.3	-9.1	1.5	-5.5	-0.2
C=C(C)[C@@]12OC3(c4ccccc4)O[C@@H]1C1[C@@H]4O[C@]4(CO)[C@@H](O)[C@]4(O)C(=O)C(C)=C[C@H]4[C@@]1(O3)[C@H](C)[C@H]2OC(=O)/C=C/C=C/c1ccccc1 (some centres not stated)	-18.6	43.2*	-7.3	-1.4	-31.7	1.4
Cc1ccccc1N1C(=O)NC(=O)/C(=C/c2ccc(N3CCOCC3)o2)C1=O	-20.0	-16.1	3.3	6.5	13.0	3.4
CN1CN(c2ccccc2)C2(CCN(CCCSc3ccccc3NC(=O)/C=C/c3ccccc3)CC2)C1=O	-26.2	54.6*	47.4*	35.4*	-34.0	61.9*
O=C(c1ccc(N2CC3CC(C2)c2cccc(=O)n2C3)c([N+](=O)[O-])c1)N1CCCC1 (configuration not stated)	19.8	-6.7	-0.3	-17.9	2.9	0.6
COc1cccc(C(=O)C2CCCN(Cc3ccc4nonc4c3)C2)c1 (configuration not stated)	12.6	10.5	-12.7	0.2	-29.6	0.8
CCN(CC)S(=O)(=O)c1cc(NC(=O)C(C)N2CC=C(c3ccccc3)CC2)ccc1C (configuration not stated)	18.8	37.2*	-14.9	-6.8	-27.6	0.1
CCCCOC(=O)c1ccccc1C(=O)OCCCC	12.5	9.3	-3.6	-6.9	-3.5	0.1
SMILES	M1 PAM parental	CHRM1 antagonist	M1 ag	CHO-K1 Ca antag	M1 PAM	M1 ag parental
COC(=O)[C@@H]1[C@@H](C(=O)OC)C2(c3ccccc3-c3ccccc32)N(c2ccc(Cl)cc2)N1C#N	4.8	-11.9	-4.2	26.4*	-1.9	0.1
Cn1nnc(CC[N+](C)(C)C)n1	-1.2	77.0*	72.6*	10.5	-22.1	15.3*
O=C1NC(=O)C(=Cc2ccc(OCC(=O)N3CCOCC3)cc2)C(=O)N1	-14.8	-15.8	-2.9	29.1*	-0.9	0.2
CCOc1ccc(N2C(=O)NC(=O)/C(=C/c3cnc(SC)nc3)C2=O)cc1	3.4	-3.1	-3.8	-6.1	7.5	0.0
CN1CCc2c(C#N)c(Cl)nc(Cl)c2C1	-16.8	2.5	-0.7	32.0*	10.7	0.1
CC(C)Oc1cccc(C(=O)C2CCCN(Cc3ccon3)C2)c1 (configuration not stated)	-4.3	2.5	-7.3	-3.8	0.4	19.4*
CCOC(=O)[C@]12Cc3cc(Cl)ccc3[C@H]1N(C(C)C)C(=O)c1ccccc12	13.3	·	·	-3.0	·	2.7
O=P(Nc1ccccc1)(Oc1ccccc1)Oc1ccccc1	12.8	36.9*	-3.2	-3.0	-17.4	7.0
CNc1ccc2oc(C[C@H]3O[C@@]4(CC[C@H]3C)O[C@H]([C@H](C)C(=O)c3ccc[nH]3)[C@H](C)C[C@H]4C)nc2c1C(=O)O	-4.6	94.5*	104.8*	49.1*	-21.4	32.9*
O=C(Cn1ncn2c(cc3cc(F)ccc32)c1=O)N1CCC2(CC1)OCCO2	2.5	-12.7	-0.7	-6.2	6.2	1.2
COc1cc(OC)c(C=O)c(OC(=O)N(C)C)c1	4.3	-14.0	-5.4	-15.1	8.7	1.0
O=C(Nc1cccc(Cl)c1)OC1CN2CCC1CC2 (configuration not stated)	-27.6	37.1	6.2	44.9*	-17.5	16.5*
C=C[C@@H]1C2=CCOC(=O)C2=CO[C@H]1O[C@@H]1O[C@H](CO)[C@@H](O)[C@H](O)[C@H]1O	20.7	-13.9	-3.4	-16.4	9.3	2.5
NCCc1ccc(OCc2ccccc2)c(OCc2ccccc2)c1	7.5	-4.1	12.9	5.1	11.0	15.9*
CC(C)CN1Cc2cc(-c3cccc(F)c3)ccc2-n2nncc2C1	7.8	3.1	4.3	9.8	4.6	0.0
COC(=O)C1=C(c2cc3ccccc3o2)C[C@@H]2CC[C@H]1N2C	5.4	35.0*	-14.4	-5.5	-29.7	0.5
